# Publication PMC8159961, “Exploring protein hotspots by optimized fragment pharmacophores” (Nature Communications, 2021)
# Target: 5-HT1A receptor (human, UniProt P08908)
# Assay: primary screen, binary call; higher = more effect of the substance
# Parameters: hit call from the mean of at least two separate experiments
# Settings: 10 µM; call rule not given here
# Experimental: GPCR radioligand binding assays were performed in HEK293 cells with stable expression of human 5-HT1A, 5-HT6, and 5-HT7b receptors (prepared with the use of Lipofectamine 2000). Non-specific binding was defined with 10 µM of 5-HT in 5-HT1AR and 5-HT7R binding experiments, whereas 10 µM of mianserin was used in 5-HT6R assays, respectively. Each compound was tested at 10 µM concentration. Results were expressed as means of at least two separate experiments.
# Chain of 5-HT1A receptor (P08908 whole entry, looked up): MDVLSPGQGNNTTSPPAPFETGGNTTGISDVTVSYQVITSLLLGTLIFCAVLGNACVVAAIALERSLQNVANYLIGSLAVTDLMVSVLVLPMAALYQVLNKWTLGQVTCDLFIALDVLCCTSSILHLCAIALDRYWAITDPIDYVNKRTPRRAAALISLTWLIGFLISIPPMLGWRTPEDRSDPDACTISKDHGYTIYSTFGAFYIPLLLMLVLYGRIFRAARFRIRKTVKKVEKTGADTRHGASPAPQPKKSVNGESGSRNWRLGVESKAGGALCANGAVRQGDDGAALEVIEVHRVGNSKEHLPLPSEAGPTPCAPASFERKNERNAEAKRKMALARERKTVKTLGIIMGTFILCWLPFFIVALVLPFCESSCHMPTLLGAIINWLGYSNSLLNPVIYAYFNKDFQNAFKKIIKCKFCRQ
row,SMILES,5-HT1
1,COc1ccc(CN2CCNCC2)cc1F,0 (inactive)
2,Cc1ccc(-c2ccc(O)cc2)cc1,0 (inactive)
3,O=C(O)CC1CCC(=O)N1 (centres unmarked),0 (inactive)
4,N#CCCN1CCc2ccccc21,0 (inactive)
5,CC(CN)N1CCc2sccc2C1 (centres unmarked),0 (inactive)
6,O=C(CN1CCNCC1)c1ccccc1,0 (inactive)
7,N#CC1CCS(=O)(=O)C1 (centres unmarked),0 (inactive)
8,FC1(F)CNCC(F)(F)O1,0 (inactive)
9,N[C@H]1c2ccccc2C[C@H]1CO,0 (inactive)
10,NC(=O)N1CCC(C(=O)O)CC1,0 (inactive)
11,Fc1ccc2c(C3CCNCC3)c[nH]c2c1,1 (active)
